# Marburg entry inh – qHTS for inhibitors of binding or entry into cells for Marburg Virus; AID 540276, 2011; Marburg virus pseudotyped entry inhibition, cell reporter; 300,000 compounds, 1.8% hits; Potency, µM (series often up to 37.8 µM), inactives show top-dose activity change, negative = inhibition, hits mostly inhibitors; calls by dose curve; tested in HEK293 cells; further: potency means the concentration at half of the fitted maximal effect
# FBPA Giardia inh – qHTS Assay for Inhibitors of Fructose-1,6-bisphosphate Aldolase from Giardia Lamblia; purified Giardia FBPA; Potency, µM (top dose mostly 59.6 µM), inactives show top-dose activity, negative = inhibition, usual class: inhibitors; 290,000 compounds, 0.71% hits; AID 2451, 2010; further: potency means the concentration at half of the fitted maximal effect; nearly all actives have a fitted effect of over 55% in size
# Target sequence (A8B2U2 whole entry, looked up): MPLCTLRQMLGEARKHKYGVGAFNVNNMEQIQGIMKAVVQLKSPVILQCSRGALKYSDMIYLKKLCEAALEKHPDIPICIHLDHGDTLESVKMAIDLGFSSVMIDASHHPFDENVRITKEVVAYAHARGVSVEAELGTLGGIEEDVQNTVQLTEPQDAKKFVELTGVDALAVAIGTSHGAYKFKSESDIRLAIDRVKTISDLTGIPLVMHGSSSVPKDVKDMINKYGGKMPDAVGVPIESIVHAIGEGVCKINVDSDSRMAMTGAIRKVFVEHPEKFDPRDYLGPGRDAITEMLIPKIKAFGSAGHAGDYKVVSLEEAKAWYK
#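 Giardia FBPA (40 nM reagent) was preincubated 10 min at RT with compound (up to 57.5 uM final), then substrate plus GAPDH/TPI/NAD/arsenate coupling system with diaphorase/resazurin was added; resorufin fluorescence (525/598 nm) was read after 20 min.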
# FMDV antiviral – High Throughput Screening for Foot and Mouth Disease Virus Antivirals; FMDV antiviral cell-based qHTS; Potency, µM (doses to about 57.9 µM), for inactives: top-dose activity change, negative = inhibition, hits mostly inhibitors; AID 1159524, 2015; 410,000 compounds, 1.2% hits; calls by dose curve; tested in HEK293T cells; further: read-out not given here; potency means the concentration at half of the fitted maximal effect; nearly all actives have a fitted effect of over 45% in size
# HCV inhibitor – qHTS Assay for Inhibitors of Hepatitis C Virus (HCV). Huh7.5.1 HCVcc-Cre infection, luciferase reporter, 44 h. Potency, µM (titrated, usually from 41.8 µM), for inactives: at the top dose activity change, negative = inhibition, most hits filed as inhibitors. 340,000 compounds, 3.4% hits; further: potency means the concentration at half of the fitted maximal effect
#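 Compounds are dispensed onto cells plated 4 h earlier at 1,000 per well, with HCVcc-Cre virus (about 0.5 moi) added next. Following 44 h of culture, luminescent signal is measured for 15 sec after 15 min with substrate at room temperature.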
# Lassa entry inh – qHTS for Inhibitors of binding or entry into cells for Lassa Virus. Lassa virus pseudotype entry inhibition, cell reporter. Potency, µM (highest dose often 37.9 µM), for inactives: at the highest dose activity change, negative = inhibition, hits mostly inhibitors. 300,000 compounds, 1.2% hits. AID 540256, 2011; calls by dose curve; tested in HEK293 cells; further: potency means the concentration at half of the fitted maximal effect; nearly all actives have a fitted effect of over 50% in size
# HCMV antiviral – qHTS Assay for inhibitors of the human cytomegalovirus (HCMV); HFF cells, HCMV-luciferase reporter, 72 h; hits give low values; activity change, negative = inhibition, % at 57.5 µM; 410,000 compounds, 4.5% hits; in the data active means activity change below about -60%; inconclusive means no clear call, values can overlap the other calls; inactive means above about -39%
#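 Luciferase read-out from HCMV-luciferase-infected HFFs (MOI 1 PFU/cell) 72 h post infection at 37C; compounds added after 16 h cell attachment; activity normalized between buffer-only basal and Salinomycin (10uM) inhibitor controls.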
# * = called active by the depositor; u = inconclusive; x = no result given; [ ] = another dose, or the depositor's remark. Compounds with a hit are over-represented: about 8.3% of the library has one in this group of screens. Unless noted, the call rests on the fitted dose curve; in most records, active means well fitted curve in the direction sought with a large enough effect; inconclusive means small, poorly fitted or top-dose-only effect, or another doubt; inactive means no such curve, though single readings can be large; an effect the other way counts as inactive or inconclusive. On the % scale 0 is the no-effect control and ±100 the full control effect.
SMILES,Marburg entry inh,FBPA Giardia inh,FMDV antiviral,HCV inhibitor,Lassa entry inh,HCMV antiviral
CCn1c(-c2ccccc2F)nc2cc(NC(C)=O)cc(C(=O)NCC3CCOCC3)c21,x,x,-1%,x,x,x
CCN1C[C@@H]2[C@@H]3C(=O)N(Cc4ccccc4)C(=O)[C@@H]3[C@](Cc3ccccc3)(C1=O)N2C(=O)c1ccc(Cl)cc1,x,x,58%,7%,x,-69*
Cc1c(C(=O)c2ccccc2)c2ccccn2c1CCc1ccccn1,u,u,-23%,-6%,u,-12
CCN(c1ccccc1)S(=O)(=O)c1cc(C(=O)NCC(c2ccco2)N2CCCCC2)ccc1C (centres undefined),u,x,0%,u,u,-19
CCOc1ccc(CCNC(=O)CSc2nnnn2-c2ccccc2)cc1OCC,0%[46.1 µM],x,-13%,x,-25%[46.1 µM],-2
O=C(Nc1ccc(F)c(F)c1)c1ccc(=O)n(Cc2ccc(F)cc2)c1,x,x,-14%,x,3%[46.1 µM],-13
Cc1cccc(NC(=S)Nc2ccc(Oc3ccccc3)cc2)n1,u,-3%,-16%,u,-18%,-61*
CC(C)Oc1ccc(C(=O)NC2CCN(Cc3ccccc3)CC2)cc1,u,20%,u,u,-2%[46.1 µM],u
CCOc1ccc(CCNC(=O)CN2CCN(Cc3ccc(Cl)cc3)C2=O)cc1OCC,5µM*,x,-28%,x,1%[46.1 µM],-12
CC(C)C[C@H]1CN(CCCC[C@H]2CNC(=O)C(=O)N2CCC2CCCCC2)C(=O)C(=O)N1CCC1CCCCC1,x,x,35µM*,x,x,-108*
COc1ccc(-c2noc(-c3ccc4c(c3)OCO4)n2)cc1,u,5%,26%,-8%,-9%,78
CC1(C)CC(=O)C2=C(C1)NC(SCC(=O)Nc1ccccc1)=C(C#N)C2c1ccco1 (centres undefined),14µM*,-2%,-1%,-11%,u,u
COc1ccc(/C=N/NC(=O)c2nc(-c3ccccc3)n(-c3ccccc3)n2)c(O)c1,u,2%,-24%,u,u,u
O=C(Cn1cc(SCc2c(F)cccc2Cl)c2ccccc21)N1CCCCCC1,x,x,8%,x,u,83
O=C(Nc1ccccc1O)c1cc(S(=O)(=O)N2CCOCC2)ccc1Cl,-2%,5%,0%,-4%,-12%,x
O=C(NCC1CCS(=O)(=O)C1)Oc1ccccc1 (centres undefined),-1%,2%,-12%,1%,16%,-95*
O=C1[C@H]2[C@H]3[C@H](O)[C@H](O)C/C(=N/OC[C@@H](O)COCc4ccco4)[C@H]3CC[C@@H]2C(=O)N1Cc1ccccc1,-4%[14.2 µM],0%[12.9 µM],x,x,x,x
COc1ccccc1NC(=O)CSC1=Nc2ccccc2C2=NC(Cc3ccccc3)C(=O)N12 (centres undefined),x,x,0%,x,u,u
C(=N/n1c2ccccc2c2ccccc21)/c1ccco1,-23%[46.1 µM],-7%,-19%,8.9µM*,-2%,43
CC(=O)O[C@@H]1N=C(c2ccccc2)c2ccccc2NC1=O,15%,x,x,x,x,x
CCC(=O)N1CCc2cc(S(=O)(=O)NC(Cc3ccccc3)C(=O)Nc3cccc(OC)c3)ccc21 (centres undefined),-9%[46.1 µM],x,-4%,x,-14%[46.1 µM],6
COc1ccc(N2CCN([C@H]3CC(=O)NC3=O)CC2)cc1,-7%,x,x,x,x,x
COc1ccc(OC)c(-c2ccccc2/C=N/NS(=O)(=O)c2ccc(C)cc2)c1,u,0%[12.9 µM],x,x,x,x
O=C1CCCC2=C1C1c3ccccc3C(=O)N1c1ccc(C(=O)c3ccccc3)cc1N2 (centres undefined),u,-9%,-25%,u,u,-76*
COc1cccc(-c2cnc(-c3ccncc3)nc2C2CCN(C(=O)Cc3csc(C)n3)CC2)c1,x,x,-17%,x,x,x
SMILES,Marburg entry inh,FBPA Giardia inh,FMDV antiviral,HCV inhibitor,Lassa entry inh,HCMV antiviral
C=CS(=O)(=O)N(C(=C)C(=O)OC)S(C)(=O)=O,x,x,x,x,x,-81*
CCN1CCc2c(sc(N)c2C#N)C1,19%,u,-23%,-2%,8%,u
CCCCCCCn1c(=O)c(C(=O)OC)c(N)c2ccccc21,u,0%,13µM*,u,u,-89*
O=C(c1cc(-c2ccncc2)nc2ccccc12)N1CCN(Cc2ccccc2)CC1,7.9µM*,x,-28%,u,u,-25
C[C@@H](C(=O)NCCF)[C@H]1C[C@]1(C)[C@H](NC(=O)OCc1ccccc1)c1ccccc1,x,6%,x,x,x,x
Cc1cccc(Cn2c(=O)n(Cc3ccccc3)c(=O)c3c2c2cc(C)ccc2n3C)c1,x,x,-15%,x,u,22
CC(C)CC(=O)/C=C/n1c(=S)oc2ccccc21,-16%,-7%,u,14µM*,13%,57
O=C(NCc1ccccc1)c1ccc(Cl)c(S(=O)(=O)N2CCCC2)c1,x,x,-4%,-25%,x,-25
CCN(CC)S(=O)(=O)c1ccc(N2CCN(c3ccccc3O)CC2)nc1,u,-2%,23%,11µM*,-21%[46.1 µM],-40
COc1ccc(C(C#N)=Cc2ccccc2OC)cc1,x,x,-13%,x,x,-88*
CCOCCN1CCN(C2c3ccccc3CSc3ccccc32)CC1 (centres undefined),13µM*,x,-24%,22µM*,u,u
COc1ccc(CNC(=O)COc2ccc(S(=O)(=O)N3CCCCC3)cc2Cl)cc1,u,x,-18%,u,13µM*,5
COc1ccc2c(c1)[C@@H](NC(=O)c1c(C)noc1C)[C@H](C)[C@@H](c1ccccc1)N2Cc1cccc(F)c1,x,x,x,x,x,-4
CC1(O)C(=O)C=C2C=C(CCCCOCc3ccccc3)OC=C2C1=O (centres undefined),u,-5%[12.9 µM],x,x,x,x
NCCCCNS(=O)(=O)c1cccc2c(Cl)cccc12,4µM*,-3%,x,x,x,x
CCCCc1ccc(C(=O)Nc2ccc3nc(N(CC)CC)cc(C)c3c2)cc1,u,x,u,x,-11%[46.1 µM],-61*
CCN(CC)c1ccc(NC(=O)c2sc3nc(-c4ccccc4)cn3c2C)cc1,x,x,-26%,x,u,-25
COc1ccc(Cl)cc1NC(=O)CN(c1cc(C)cc(C)c1)S(=O)(=O)c1c(C)n[nH]c1C,-28%[46.1 µM],x,u,x,u,-23
CCn1c(=O)cc(SCC(=O)Nc2ccc(C)cn2)c2ccccc21,x,3%,25%,u,x,-95*
COc1ccc(N(CC(=O)Nc2cc(C)on2)S(=O)(=O)c2cc(C)ccc2C)cc1,u,-6%,41%,-16%,-26%,-91*
Cc1ccc(Cl)cc1Nc1nn2c(=O)c3ccc(C(=O)NCc4cccs4)cc3nc2s1,x,x,u,x,-27%[46.1 µM],-98*
CC(C)C[C@@H](CC(=O)N[C@@H](CCC(=O)O)CC(=O)O)NC(=O)[C@@H]1CNCC[C@H]1NC(=O)C[C@@H](NC(=O)C[C@H](Cc1c[nH]c2ccccc12)NC(=O)[C@@H]1CNCC[C@H]1N)C(C)C,x,-22%,x,x,x,x
CC1=CC(C)(C)Nc2ccc(OC(=O)CCN3C(=O)c4ccccc4C3=O)cc21,u,-9%,u,u,u,-100*

# Source: PubChem (National Center for Advancing Translational Sciences (NCATS))
